In PubChem BioAssay:
For some of these results: Measured potencies and affinities stand elsewhere. The source made the active and inactive calls.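 The calls were made as follows, unless noted: active = compound raising the membrane signal above positive-control mean plus 3 SD in both repeats, and a primary screen hit; inactive = the rest.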

Tests used:
[1] = test system: TRPC4 beta (transient receptor potential cation channel C4), mouse; test: TRPC4 cation channel opening, retest – cell-based, Fluo4 calcium, HEK293 TRPC4beta/mu-opioid, duplicates, 10 µM, confirmation (AID 2426;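 active = fluorescence ratio normalized to control raised more than 50% in primary screen plus both repeat runs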); conditions: Fluo4 calcium fluorescence, at 10 µM; active compounds read high
[2] = test system: transient receptor potential cation channel C4 beta (TRPC4), mouse; test: TRPC4 cation channel opening, second retest – cell-based, second round, Fluo4, HEK293 TRPC4beta/mu-opioid, 1 µM, confirmation (AID 2461;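 active = primary screen active and over 50% activation in each of two duplicate runs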); conditions: Fluo4 calcium fluorescence, at 1 µM; active compounds read high
[3] = test system: TRPC4 (transient receptor potential cation channel C4 beta), mouse; test: potentiation of DAMGO EC20 TRPC4 response – cell-based, second round, Fluo-4, HEK293 TRPC4beta/mu-opioid, 1 µM, confirmation (AID 2554;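 active = primary screen hit whose fluorescence ratio, in both repeats, exceeds the weak agonist control mean by 3 SD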); conditions: DAMGO EC20, Fluo-4 calcium flux, at 1 µM; active compounds read high
[4] = test system: TRPC4 beta (transient receptor potential cation channel C4), mouse; test: potentiation of DAMGO EC20 TRPC4 response – cell-based, Fluo-4, HEK293 TRPC4beta/mu-opioid, confirmation (AID 2555;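 active = primary screen hit whose calcium fluorescence ratio, in both repeats, exceeds the weak agonist control mean by 3 SD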); conditions: DAMGO EC20, Fluo-4 calcium flux, at 10 µM; active compounds read high
[5] = target: Short transient receptor potential channel 4 (Mus musculus) (UniProt Q9QUQ5); test: blockers of DAMGO-evoked TRPC4 calcium flux – cell-based, Fluo4, HEK293 TRPC4beta/mu-opioid, confirmation (AID 2636;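 active = calcium signal cut by more than 3 SD below the full-agonist control yet still positive, in both repeats and the earlier primary screen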); conditions: at 10 µM; active compounds read high
Chain of Short transient receptor potential channel 4 (Mus musculus) (Q9QUQ5 whole entry, looked up): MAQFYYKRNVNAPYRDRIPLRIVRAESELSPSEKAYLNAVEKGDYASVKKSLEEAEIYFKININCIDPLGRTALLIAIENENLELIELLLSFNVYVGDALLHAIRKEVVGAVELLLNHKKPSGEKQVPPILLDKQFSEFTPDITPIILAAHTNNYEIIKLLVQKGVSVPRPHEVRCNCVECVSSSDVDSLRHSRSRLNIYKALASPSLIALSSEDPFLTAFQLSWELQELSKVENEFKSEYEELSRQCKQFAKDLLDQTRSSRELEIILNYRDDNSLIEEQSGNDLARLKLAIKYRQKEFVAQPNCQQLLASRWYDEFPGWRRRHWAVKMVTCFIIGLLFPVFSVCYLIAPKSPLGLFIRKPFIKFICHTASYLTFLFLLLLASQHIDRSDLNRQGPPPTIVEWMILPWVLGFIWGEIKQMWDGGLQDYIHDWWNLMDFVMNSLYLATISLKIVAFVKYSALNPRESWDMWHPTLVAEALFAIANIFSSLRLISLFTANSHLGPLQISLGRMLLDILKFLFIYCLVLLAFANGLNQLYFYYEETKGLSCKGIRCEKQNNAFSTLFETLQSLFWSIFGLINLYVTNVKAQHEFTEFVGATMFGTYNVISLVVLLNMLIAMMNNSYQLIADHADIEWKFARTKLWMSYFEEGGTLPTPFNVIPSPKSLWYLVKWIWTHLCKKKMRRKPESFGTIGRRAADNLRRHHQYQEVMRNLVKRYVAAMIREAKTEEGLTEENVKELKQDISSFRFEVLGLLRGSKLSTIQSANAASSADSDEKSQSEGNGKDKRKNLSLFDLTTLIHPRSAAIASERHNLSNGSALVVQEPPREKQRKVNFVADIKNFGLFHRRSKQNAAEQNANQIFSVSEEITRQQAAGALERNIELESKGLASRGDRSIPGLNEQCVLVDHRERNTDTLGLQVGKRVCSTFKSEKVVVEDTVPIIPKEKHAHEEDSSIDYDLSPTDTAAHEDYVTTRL

[6] = target: Short transient receptor potential channel 4 (Mus musculus) (UniProt Q9QUQ5); test: blockers of DAMGO-evoked TRPC4 calcium flux – cell-based, second round, Fluo4, HEK293 TRPC4beta/mu-opioid, 1 µM, confirmation (AID 2637;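 active = calcium signal ratio cut to more than 3 SD under the fully stimulated control mean yet still positive, in both repeats and the primary screen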;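 as to inhibition: percent of integrated ratio relative to wells lacking test compound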); conditions: at 1 µM; active compounds read high
[7] = target: Short transient receptor potential channel 4 (Mus musculus) (UniProt Q9QUQ5); test: calcium entry via TRPC4 opening agents – cell-based, HEK293 TRPC4/mu-opioid, Fluo-4 calcium, dose response (AID 434937;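 active = primary screen activator hit with a dose response curve and TRPC4 channel activation at any tested dose; inactive = no activation, no dose response, or not a primary hit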)
[8] = target: Short transient receptor potential channel 4 (Mus musculus) (UniProt Q9QUQ5); test: potentiation of DAMGO-evoked TRPC4 calcium signal – cell-based, HEK293 TRPC4/mu-opioid, Fluo-4 calcium, EC20 DAMGO, dose response (AID 434941;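 active = earlier screen potentiator hit that boosts the TRPC4 ion channel at some dose, with a dose response; inactive = no potentiation, no dose response, or not a prior hit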;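 also: calcium entry triggered by an EC20 dose of DAMGO at the co-expressed mu-opioid receptor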)
[9] = target: Short transient receptor potential channel 4 (Mus musculus) (UniProt Q9QUQ5); test: block of DAMGO-driven TRPC4 calcium entry – cell-based, HEK293 TRPC4/mu-opioid, Fluo-4 calcium, dose response (AID 434942;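 active = primary screen inhibitor hit that blocks the TRPC4 channel at some tested dose, yielding a dose curve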)
[10] = target: Short transient receptor potential channel 6 (Mus musculus) (UniProt Q61143); test: TRPC6 blockade by TRPC4 inhibitor hits – cell-based, HEK293, membrane potential dye, duplicate, selectivity assay for TRPC4 inhibitor project, confirmation (AID 434948;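 active = active in primary screen and both duplicates, each dropping signal beyond three positive-control SD with fluorescence still positive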); conditions: HEK293 TRPC6, membrane potential dye fluorescence, at 10 µM, stimulated with maximal-effect acetylcholine; active compounds read high
Chain of Short transient receptor potential channel 6 (Mus musculus) (Q61143 whole entry, looked up): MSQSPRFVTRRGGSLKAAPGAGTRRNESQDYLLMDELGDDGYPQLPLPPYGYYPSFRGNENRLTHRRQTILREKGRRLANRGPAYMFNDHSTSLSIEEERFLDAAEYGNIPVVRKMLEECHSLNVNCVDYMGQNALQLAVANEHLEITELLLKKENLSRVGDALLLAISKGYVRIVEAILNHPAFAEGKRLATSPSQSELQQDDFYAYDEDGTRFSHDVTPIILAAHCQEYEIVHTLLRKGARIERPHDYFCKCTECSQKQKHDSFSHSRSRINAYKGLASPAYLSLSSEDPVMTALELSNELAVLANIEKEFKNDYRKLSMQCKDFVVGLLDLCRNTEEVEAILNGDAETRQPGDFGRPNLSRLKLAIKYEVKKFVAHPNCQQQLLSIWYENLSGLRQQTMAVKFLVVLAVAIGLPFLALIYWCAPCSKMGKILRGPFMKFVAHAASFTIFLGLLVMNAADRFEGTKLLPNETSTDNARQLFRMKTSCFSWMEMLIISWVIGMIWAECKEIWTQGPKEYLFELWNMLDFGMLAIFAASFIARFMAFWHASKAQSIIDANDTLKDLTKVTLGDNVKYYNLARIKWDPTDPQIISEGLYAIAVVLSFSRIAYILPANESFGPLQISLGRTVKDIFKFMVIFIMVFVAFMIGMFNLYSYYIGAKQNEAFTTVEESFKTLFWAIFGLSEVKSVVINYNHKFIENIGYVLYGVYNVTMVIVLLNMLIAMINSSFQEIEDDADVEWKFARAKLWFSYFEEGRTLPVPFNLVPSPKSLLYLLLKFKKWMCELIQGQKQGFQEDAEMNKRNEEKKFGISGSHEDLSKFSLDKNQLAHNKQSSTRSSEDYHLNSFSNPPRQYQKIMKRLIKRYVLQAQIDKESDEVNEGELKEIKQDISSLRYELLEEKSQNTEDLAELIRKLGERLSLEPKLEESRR

[11] = target: Short transient receptor potential channel 6 (Mus musculus) (UniProt Q61143); test: TRPC6 opening by TRPC4 activator hits – cell-based, HEK293, membrane potential dye, duplicate, selectivity assay for TRPC4 activator project, confirmation (AID 434950;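 active = membrane potential signal rise above negative control mean plus 3 SD in both duplicates, also active in the earlier TRPC4 screen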;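 as to activation: 0% = buffer only wells and 100% = acetylcholine maximal-effect wells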); conditions: HEK293 TRPC6, membrane potential fluorescence, at 10 µM; activation: active compounds read high; outcome: activation
[12] = target: Short transient receptor potential channel 6 (Mus musculus) (UniProt Q61143); test: positive modulators of mouse TRPC6 channel – HEK293 cells, membrane potential dye, duplicate, selectivity assay for TRPC4 potentiator project, confirmation (AID 434952); conditions: HEK293 TRPC6, membrane potential dye fluorescence, at 10 µM, maximal acetylcholine added after compound; active compounds read high
[13] = target: Short transient receptor potential channel 4 (Mus musculus) (UniProt Q9QUQ5); test: calcium flux activators in TRPC4/5HT1a cells, counter-screen for TRPC4 activator project, cell-based, second counter screen, HEK293 TRPC4/5HT1a, Fluo-4 (AID 434977;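 active = calcium signal rise above buffer-control mean plus 5 SD in both duplicates, and also a hit in the primary screen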); conditions: Fluo-4 calcium flux, at 10 µM; active compounds read high
[14] = serotonin-gated TRPC4 signal block – cell-based, second counter screen, HEK293 TRPC4/5HT1a, Fluo-4, counter-screen for TRPC4 inhibitor project, confirmation (AID 434978;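 active = primary screen active whose calcium signal fell more than 3 SD beyond the full-serotonin control mean in both duplicate plates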;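 also: serotonin given first at submaximal then at maximal dose after compound preincubation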); conditions: Fluo-4 calcium flux, at 10 µM, serotonin added to trigger calcium flux; active compounds read high
[15] = test system: TRPC4 (mouse), co-expressed with 5HT1a in HEK293; test: enhancement of serotonin-evoked TRPC4 response – cell-based, second counter screen, HEK293 TRPC4/5HT1a, Fluo-4, counter-screen for TRPC4 potentiator project, confirmation (AID 434979;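 active = signal rise over 3 SD above mean of control wells given weak agonist, in both repeats and first screen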); conditions: Fluo-4 calcium flux, at 10 µM, serotonin added at its EC20 dose; active compounds read high
[16] = nonspecific calcium rise without TRPC4 – cell-based, HEK293 mu-opioid receptor line, counter-screen for TRPC4 activator project, confirmation (AID 449723;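 active = hit in primary screen, with calcium signal over 5 SD above buffer well mean in both duplicates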;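 also: counter screen cells carry the mu-opioid receptor alone and lack TRPC4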); conditions: HEK293 mu-opioid cells, Fluo-4 calcium fluorescence, at 10 µM; active compounds read high
[17] = nonspecific potentiation of DAMGO calcium response – cell-based, HEK293 mu-opioid receptor line, counter-screen for TRPC4 allosteric potentiator project, confirmation (AID 449724;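 active = calcium signal rise more than 3 SD above the low-dose agonist control mean, in both duplicate plates and the primary screen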); conditions: HEK293 mu-opioid receptor cells, Fluo-4 calcium flux, at 10 µM, compound added before EC20 DAMGO stimulus; active compounds read high

Cc1cc(N2CCOCC2)nc(NCc2ccccc2)n1
inactive: outcome [1] | outcome [2] | outcome [3] | outcome [4] | outcome [5] | outcome [6] | outcome [7] | outcome [8] | outcome [9] | outcome [10] | outcome [11] | outcome [12] | outcome [13] | outcome [14] | outcome [15] | outcome [16] | outcome [17]

COc1ccc(C(=O)OCCc2sc[n+](CC(=O)c3ccccc3)c2C)cc1
active: inhibition [10] 43%
inactive: outcome [1] | outcome [2] | outcome [3] | outcome [4] | outcome [5] | outcome [6] | outcome [7] | outcome [8] | outcome [9] | outcome [11] | outcome [12] | outcome [13] | outcome [14] | outcome [15] | outcome [16] | outcome [17]

Cc1nn(-c2ccccc2)c2nc(-c3ccccc3)cc(C(=O)N3CCOCC3)c12
active: potentiation [4] 15% | potentiation [15] 34.4%
inactive: outcome [1] | outcome [2] | outcome [3] | outcome [5] | outcome [6] | outcome [7] | outcome [8] | outcome [9] | outcome [10] | outcome [11] | outcome [12] | outcome [13] | outcome [14] | outcome [16] | outcome [17]

CCCC(=O)Nc1c(-c2ccccc2)c(=O)c(C)nn1-c1ccc(Cl)cc1
active: activation [11] 33.5%
inactive: outcome [1] | outcome [2] | outcome [3] | outcome [4] | outcome [5] | outcome [6] | outcome [7] | outcome [8] | outcome [9] | outcome [10] | outcome [12] | outcome [13] | outcome [14] | outcome [15] | outcome [16] | outcome [17]

CCC(=O)c1ccc(N2CCN(C(=O)c3ccccc3Br)CC2)c(F)c1
active: potentiation [15] 19.2%
inactive: outcome [1] | outcome [2] | outcome [3] | outcome [4] | outcome [5] | outcome [6] | outcome [7] | outcome [8] | outcome [9] | outcome [10] | outcome [11] | outcome [12] | outcome [13] | outcome [14] | outcome [16] | outcome [17]

CC(C)CN(C(=O)C1CC1)c1c(N)n(Cc2ccccc2)c(=O)[nH]c1=O
inactive: outcome [1] | outcome [2] | outcome [3] | outcome [4] | outcome [5] | outcome [6] | outcome [7] | outcome [8] | outcome [9] | outcome [10] | outcome [11] | outcome [12] | outcome [13] | outcome [14] | outcome [15] | outcome [16] | outcome [17]

CC1(C)Cc2nc3oc4c(=O)n(CC(=O)Nc5ccccc5)cnc4c3cc2CO1
inactive: outcome [1] | outcome [2] | outcome [3] | outcome [4] | outcome [5] | outcome [6] | outcome [7] | outcome [8] | outcome [9] | outcome [10] | outcome [11] | outcome [12] | outcome [13] | outcome [14] | outcome [15] | outcome [16] | outcome [17]

Cc1ccsc1C(=O)OCC(=O)NCCNC(=O)COC(=O)c1sccc1C
inactive: outcome [1] | outcome [2] | outcome [3] | outcome [4] | outcome [5] | outcome [6] | outcome [7] | outcome [8] | outcome [9] | outcome [10] | outcome [11] | outcome [12] | outcome [13] | outcome [14] | outcome [15] | outcome [16] | outcome [17]

Cc1cccc(C)c1NC(=O)NCCCN1CCN(c2ccccc2)CC1
inactive: outcome [1] | outcome [2] | outcome [3] | outcome [4] | outcome [5] | outcome [6] | outcome [7] | outcome [8] | outcome [9] | outcome [10] | outcome [11] | outcome [12] | outcome [13] | outcome [14] | outcome [15] | outcome [16] | outcome [17]

O=C(NN/C(=N/S(=O)(=O)c1ccc(Cl)cc1)c1ccccc1)c1cccc(Cl)c1
active: inhibition [5] 70%
inactive: outcome [1] | outcome [2] | outcome [3] | outcome [4] | outcome [6] | outcome [7] | outcome [8] | outcome [9] | outcome [10] | outcome [11] | outcome [12] | outcome [13] | outcome [14] | outcome [15] | outcome [16] | outcome [17]

CN(C)CCOC(=O)C1(c2ccccc2)CCOCC1
inactive: outcome [1] | outcome [2] | outcome [3] | outcome [5] | outcome [6] | outcome [7] | outcome [8] | outcome [9] | outcome [10] | outcome [11] | outcome [12] | outcome [13] | outcome [14] | outcome [16] | outcome [17]
active: potentiation [4] 8% | potentiation [15] 23.2%

C=CCNC(=S)N/N=C/c1ccc(C(C)(C)C)cc1
active: inhibition [5] 79% | inhibition [6] 41%
inactive: outcome [1] | outcome [2] | outcome [3] | outcome [4] | outcome [7] | outcome [8] | outcome [9] | outcome [10] | outcome [11] | outcome [12] | outcome [13] | outcome [14] | outcome [15] | outcome [16] | outcome [17]

Cc1cc(C)cc(NC(=O)c2nnn(Cc3cc(C)ccc3C)c2N)c1
inactive: outcome [1] | outcome [2] | outcome [3] | outcome [5] | outcome [6] | outcome [7] | outcome [8] | outcome [9] | outcome [10] | outcome [11] | outcome [12] | outcome [13] | outcome [14] | outcome [16] | outcome [17]
active: potentiation [4] 16% | potentiation [15] 27.4%

CC1(C)CC(=O)C(C=NCCN2CCN(C(=O)CCl)CC2)=C(O)C1
inactive: outcome [1] | outcome [2] | outcome [3] | outcome [4] | outcome [5] | outcome [6] | outcome [7] | outcome [8] | outcome [9] | outcome [10] | outcome [11] | outcome [12] | outcome [13] | outcome [14] | outcome [15] | outcome [16] | outcome [17]
